Hit rate of the full screen: of about 330,000 compounds, about 900 (0.27%) were called active.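 How the source made its calls: active means inhibition above the campaign's mean inhibition across all tested compounds plus 3 SD (cut at about 9.9% in these data); inactive means the rest.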 The full list was thinned out, with actives kept by preference.
experiment: bacterial viability reduction in E. coli – absorbance, OD600, counter-screen for AddAB inhibitor project, primary screen (AID 449728); details: E. coli V3065 growth, 18 h, at 11.9 µM, stronger effect = higher value

Compound	inhibition
COCCNC(=O)CN1C2CCC1CC(O)(c1cccnc1)C2 (stereo not given)	-3.36% (inactive)
O=c1[nH]c(=O)n(-c2ccc(F)cc2)c(O)c1C=NCCN1CCCCC1	-0.49% (inactive)
O=[N+]([O-])c1cnc2ccc3ccccc3c2c1	53.1% (active)
C/C(=N/O)c1ccc2ccc3ccccc3c2c1	1.2% (inactive)
Cc1ccc(-n2c(-c3ccc([N+](=O)[O-])cc3)nc3ccccc3c2=O)cc1	-0.79% (inactive)
